From the supplement of paper PMC12632987

T1: FBXL12, Q9NXK8
T1 chain: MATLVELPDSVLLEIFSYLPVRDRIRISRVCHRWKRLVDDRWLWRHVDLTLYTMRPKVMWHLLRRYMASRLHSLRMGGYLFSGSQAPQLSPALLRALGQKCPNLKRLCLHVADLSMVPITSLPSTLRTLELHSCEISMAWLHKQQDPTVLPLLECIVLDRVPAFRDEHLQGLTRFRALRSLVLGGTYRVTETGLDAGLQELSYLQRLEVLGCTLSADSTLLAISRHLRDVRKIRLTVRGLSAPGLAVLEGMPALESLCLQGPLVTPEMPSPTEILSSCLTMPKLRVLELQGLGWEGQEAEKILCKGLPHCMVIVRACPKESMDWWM


Molecular target: T1, FBXL12, Q9NXK8
Assay: median log2 fold change of GCK-ALFA target abundance (FLAG IP / Myc IP barcode read proportion) (log2 ratio); each designed protein is fused to an ALFA-tag nanobody in HEK293 cells to bring the named protein to FLAG-tagged glucokinase (GCK); Myc marks an untargeted standard; higher = target protein stabilised (more abundant)
Details: target protein: 3xFLAG-MCP-GCK-ALFA reporter; HEK293 landing pad (RPLP)
In short: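 Sequencing of reverse-transcribed, amplified circular RNA barcodes from anti-FLAG and anti-Myc immunoprecipitates provided the readout for an ALFA-nanobody-fused binder library recombined into HEK293 landing-pad cells. Those cells were induced with 2 μg mL^−1 doxycycline, transfected with a plasmid expressing a FLAG-tagged target and a Myc-tagged standard, and lysed after 48 h. Target abundance is the per-binder median log2 ratio of FLAG to Myc barcode read proportions. Only barcodes at a proportion of ≥10^−7 in both replicates and binders with ≥3 barcodes per replicate were kept, with a 10^−6 pseudocount added before the two replicates were pooled.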

Binder | median log2 fold change
FBXL12_hotspot_54_70 (protein) KVVTIRVRAETIEAARRTVETAVEIARGLREAGIEVEVELELEAEDVEAAARLAAEARHAFERIGARRIEVRLRLARPEDAPVFERLFAEELERLRREEE | -0.0489
FBXL12_hotspot_35_59 (protein) MRTVRVVFRGTSPEGARYMALAAALAAKELGARVEIEIDPNESREVRIIAGALMVLAEGRSLEEVVEELGLTEEEVEEMKRIAEELRKETERLAAELRAR | -0.274
FBXL12_hotspot_54_68 (protein) KTVLLVVRATTVEALRRTLETAVAIAEGLLAAGHRVRVEIRVDSEDVLEATRLATRAAERLEALGAEDIRVEVRVETEEEKEEVERVAEETRREERERRA | -0.347
FBXL12_hotspot_59_73 (protein) MVEVVIRGPLEQAIEQALALLKAAAELIVKHEGTEKQERLVSIFISTLRELYRLAAEAGDEEAIEEADKIVKELMEKVDPETAAKLKAEREAIKKELAAA | -0.363
FBXL12_hotspot_59_81 (protein) MRRIIIRGEPEQRLRQFEALAKALIELIKEHKGTPEAERLEEMLVGLFEEALKYAKEEKDVELLEALIKLAKEALPYVSPEYQKRLEKIIEEAEKAIKEF | -0.417
FBXL12_hotspot_59_74 (protein) MLEIRVSAHPDESTEQIKNTIRYAVEMIKELIERGLIEDAIAAIRSLGRSVTEIVIRRKNEEVYNFFLELLEELKEIANPEVKKVIDEVIKEFKERVKKA | 0.185
FBXL12_hotspot_59_76 (protein) MRRIILRGPPEQRRANLVAYSDALIKLIKEHKGTPEAERLEEMLVGLFEEALRQAEAERDRALLETLAEQVKKAIPFVSPEYAKRLEEILERIERALAEL | -0.366
FBXL12_hotspot_109_4 (protein) MTRILVGAATTPEAARHTFSTIVEIAKGLKDEEVIAVLVVLDDPEMRAIAERAAEELRALGAEVRLEVAPTLEALEAARARLLAEAEAEADARDAAAAAA | -0.542
FBXL12_hotspot_54_67 (protein) KTVTLVLRATTVEALRTTLATGVAIAKGLLAAGIRVRVVIRADSEDVLEATRIATRAAAELEALGAEDITVEIKVETEEEREEVEREAARVRAEAEAERA | -0.0916
FBXL12_hotspot_59_78 (protein) MRRIIISGEPEQRIKNLKELSDALIELIDKHKGTPEAERLEEMLVGLFEEALEQAKKEKDLELLETLKKEIEKAKPHVSPEYAEKLEELLKEVEKEIAEL | 0.0323
FBXL12_hotspot_67_86 (protein) MLRLLVIRIRAETVEEARRSLALAEAYVRAARARGWRVLVVAWAATPEVAALFRERLAELEREYGARTVLIEDRENGEEELARTTARLKAELLAEMDEEE | -0.304
FBXL12_hotspot_52_65 (protein) MRTVELVLVLQGDDVEAARRLLDRGVAIAEGLKAAGVRVRVVIEYSGSLESVPAVVEAMRRFKALGAEVRVVVSDDPALAEARAALRAAAEELGAEFVVR | -0.218
FBXL12_hotspot_35_57 (protein) MRTVVVQNAGSSLEGVRYAALAALVAVRVLGARLEVQISPDASREQRLILAAAEALASGRPLEEVVAERGLSEEELEEVRRIAEELRAEAERAVAELRAR | -0.0958
FBXL12_hotspot_109_3 (protein) KSVIVVLASGSPEHAETTFQTGVEIVKGLAEAGVKVGLLILTTKENEAIAEKALEEVKDYVAVSELVVFPTKEEFEAQLDKVKEEKIKRLEEKLEKLEEE | 0.364
FBXL12_hotspot_54_66 (protein) KTVTLVVRAETVEALRTTLATALAIAEGLLAAGITVRVEIRARSEDVLEATRLATRAAERLEALGAEDIRVEVEVETEEERREVERVAEEERRRERERRA | -0.267
FBXL12_hotspot_35_61 (protein) MRVVRVVFEGTSVEGARYMALAALLAKEALGAKVEIELSPSESREVRVIAAALRMLAEGKSIEEVKEELGLSEEEVEEMKRLAEELRAETAELLAELKAR | -0.36

Binder | median log2 fold change
FBXL12_hotspot_52_63 (protein) MRTVTIVVSVESPDMEMARRTTETAAAIAEGLAAAGVRVVLVVRAAHADALAFATRRLAEVAARLGAELRVETHPSLDPAEVAAIAAAARAAAAAAAAAA | -0.889
FBXL12_hotspot_54_69 (protein) KTVLIVVEAETLPALERSLATALEIARGLRAAGVRVEVRIRVRHPDVAAAAEAATRAAAEFRELGAERIEVEIETATEEDRERAEAARRETEARLAAEKA | -0.0113
FBXL12_hotspot_59_83 (protein) MIEVRVRGPVEEALRRALELLRAARELLKKHKDSPLYPRILEIFESALREAVRLAVEAGDEEALREAEEIVEEAEKVVSPEDAERLREALERAKREAEEE | -0.0926
FBXL12_hotspot_35_60 (protein) MRTVRVVFEGTSPEGARYMALAAALAARELGARVEVRLDPSESREVKVIAAALRVLAEGRPLEEVVEELGLTEEEIEEMEKILEELREEVERLSAELRAR | -0.434
FBXL12_hotspot_59_72 (protein) MRRVVVRGPPEQALAQALALLEALLALLVEHEGTPDEPRLLELLESTYRELLRTARALGDAAAIERARAAIEAAKARLSPATAARLAEAVARAEAEVEAE | -0.077
FBXL12_hotspot_52_64 (protein) MRTVTIRVRIESPDMAMARRTTETAAAIARGLAAAGVRVVLEVEAAHLEALRFATRELARVAAELGAELRVRVHPSLDPEEVERVYREALAEAEAEAAAA | -0.455
FBXL12_hotspot_59_85 (protein) MRVVIVRGPVEEAARRITELLEAIAELLREIPQDERAERLVEIALSLLEEAVRLVEEGLDEELARRVIEAAERAAEEATPEQAERLNEAIERLREAIERR | -0.444
FBXL12_hotspot_35_62 (protein) MRRVVVRFTSPTPEGARYMAVTALLASRELGAEVEIEVAPDASLEIRRIAAALYALVTGVPVSEALARFGLPESEAPAVEAEAERLRAEVDEELARLRAR | 0.1
FBXL12_hotspot_59_77 (protein) MRRIIISGPSEQRIRNLREFSDALIELIDKHKGTPEAERLEEMLVGLFEESLKIAKEEKDVELLKELKKLVEEAIPHVSPEYAERLKKILEEIEKELAEL | 0.0852
FBXL12_hotspot_59_84 (protein) MRKVVIRGPPEQALANALALLRAAVELLKEHAGSELAPRILEFFLSTLKEAVRAAIALGDEEALEEIERLVEEAQEAVDEEDARRLREALERAREEAEAA | -0.544
FBXL12_hotspot_59_71 (protein) MRRVVVRGDPEAALRQARALLEALLELLVRHEGTPQEPRLLELLESTYRELLRTARELGDEAAIAAARAAIEAAEKRLSPELAARLRAAVAAAEAAVEAE | -0.323
FBXL12_hotspot_59_80 (protein) MRVIRISGEPEQRIRQFELYSDALIELIKEHKGTPEAERLEEMLVGLFKYMLEVAKKEKNVELLETLVKQARKALPHVSPEYAKELEKIIKEAEKAIAEL | -0.4
FBXL12_hotspot_59_82 (protein) MVTVRVRGPLEQALAQALALLRAATALLAELADSPKRPKLLEIYKAVLREAVRLATEAGDEEALAEIERLLAEARAAVSPEDAAELEEAYAEARREAAAA | -0.218
FBXL12_hotspot_59_75 (protein) MLEIRVSAHPDESLEAIKRTVEYAIEMIKELIKRGRIEDAKAAIRSVTRSVTEIVIRKGNEELAEHFLELLEELKEIANEEVKKVIEEAMEEFRERVAAA | -0.31
FBXL12_hotspot_35_58 (protein) MRVVVVRFEGSSEEGALYMATAALLAQRVLGARVVVEIHPDESREVRIIAAALRHLAEGLSWEEIREELGLTEEEMERARELAERLRAEVERLAAELRAR | -0.372
FBXL12_hotspot_59_79 (protein) MRRIIVRGEPEQVIKQTRALADALIALIDEHRGTPEQARLEDMLVGLFEETIKYAKEIGDVELLETIVELADRALPHVSPEYQKRIEELRKEALEAIKKL | -0.207
